Measurements from PubChem BioAssay AID1159580 (chemical genetic matrix, 2015).
The campaign covered roughly 5,500 compounds. About 2,000 (36%) were called active. Roughly 18% stayed inconclusive and do not appear here. Rule as the data show it: active = normalized growth mostly below about 0.91 (no sharp cut-off); inconclusive = no clear call, values can overlap the other calls; inactive = mostly above about 0.92. Some of the results follow.

Assay: chemical genetic growth profiling, strain panel (AID 1159580);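 also: tested at 20 µM; growth read once vehicle control cultures reached saturation at 30 °C; 1 = growth at the plate median or of vehicle wells; lower values mean less growth of the strain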
Details: S. cerevisiae deletion strains, growth OD
[1] = locus YHR030C, strain SLT2, stronger effect = lower value

Measured: normalized growth

O=C1ON=C(c2ccccc2)/C1=C/c1ccc(Cl)cc1
inactive: locus YLR262C, strain YPT6, stronger effect = lower value 0.834
active: locus YAL013W, strain DEP1, stronger effect = lower value 0.174 | locus YBR229C, strain ROT2, stronger effect = lower value 0.145 | locus YDL101C, strain DUN1, stronger effect = lower value 0.203 | locus YDL134C, strain PPH21, stronger effect = lower value 0.77 | locus YEL061C, strain CIN8, stronger effect = lower value 0.637 | locus YGR078C, strain PAC10, stronger effect = lower value 0.138 | [1] 0.16 | locus YHR087W, strain rtc3, stronger effect = lower value 0.172 | locus YJR043C, strain POL32, stronger effect = lower value 0.198 | locus YJR075W, strain HOC1, stronger effect = lower value 0.129 | locus YKL190W, strain CNB1, stronger effect = lower value 0.523 | locus YLR039C, strain RIC1, stronger effect = lower value 0.782 | locus YLR058C, strain SHM2 (second series), stronger effect = lower value 0.311 | locus YLR085C, strain ARP6, stronger effect = lower value 0.297 | locus YML094W, strain GIM5, stronger effect = lower value 0.584 | locus YMR219W, strain ESC1, stronger effect = lower value 0.172 | locus YNL153C, strain GIM3, stronger effect = lower value 0.105 | locus YNL298W, strain CLA4 (second series), stronger effect = lower value 0.481 | locus YNL322C, strain KRE1, stronger effect = lower value 0.472 | locus YNR030W, strain Alg12, stronger effect = lower value 0.462 | locus YPL055C, strain LGE1, stronger effect = lower value 0.11 | locus YPL241C, strain CIN2, stronger effect = lower value 0.331 | locus YPR135W, strain CTF4, stronger effect = lower value 0.294

COc1cccc2c1C(=O)c1c(O)c3c(c(O)c1C2=O)C[C@@](O)(C(=O)CO)C[C@@H]3O[C@H]1C[C@H](N)[C@@H](O)[C@H](C)O1
inactive: locus YBR171W, strain sec66, stronger effect = lower value 0.985 | locus YBR279W, strain paf1, stronger effect = lower value 0.958 | locus YCL069W, strain vba3, stronger effect = lower value 0.965 | locus YCR088W, strain abp1, stronger effect = lower value 0.953 | locus YDL005C, strain med2, stronger effect = lower value 0.951 | locus YDL040C, strain nat1, stronger effect = lower value 0.947 | locus YDR001C, strain nth1, stronger effect = lower value 0.937 | locus YDR195W, strain ref2 1.09 | locus YDR335W, strain msn5, stronger effect = lower value 0.928 | locus YDR392W, strain spt3, stronger effect = lower value 0.906 | locus YEL003W, strain gim4, stronger effect = lower value 0.955 | locus YEL037C, strain rad23, stronger effect = lower value 0.991 | locus YEL061C, strain CIN8 (second series), stronger effect = lower value 0.982 | locus YER111C, strain swi4, stronger effect = lower value 0.988 | locus YGL167C, strain pmr1, stronger effect = lower value 0.969 | locus YGL173C, strain kem1, stronger effect = lower value 0.997 | [1] 1.01 | locus YHR079C, strain IRE1, stronger effect = lower value 0.994 | locus YJL095W, strain BCK1, stronger effect = lower value 0.958 | locus YJL154C, strain vps35, stronger effect = lower value 0.952 | locus YJL187C, strain SWE1, stronger effect = lower value 0.93 | locus YJR066W, strain TOR1, stronger effect = lower value 0.948 | locus YKR026C, strain gcn3, stronger effect = lower value 0.926 | locus YKR091W, strain srl3, stronger effect = lower value 0.943 | locus YLR113W, strain HOG1, stronger effect = lower value 0.91 | locus YLR370C, strain arc18, stronger effect = lower value 0.96 | locus YLR384C, strain iki3, stronger effect = lower value 0.977 | locus YMR129W, stronger effect = lower value 0.963 | locus YMR231W, strain pep5, stronger effect = lower value 0.967 | locus YNL183C, strain NPR1, stronger effect = lower value 0.935 | locus YNL322C, strain KRE1 (second series), stronger effect = lower value 0.943 | locus YNR049C, strain mso1, stronger effect = lower value 0.937 | locus YOR231W, strain MKK1, stronger effect = lower value 0.997 | locus YPL256C, strain CLN2, stronger effect = lower value 0.981
active: locus YAL021C, strain ccr4, stronger effect = lower value 0.648 | locus YAL026C, strain drs2, stronger effect = lower value 0.894 | locus YAL030W, strain snc1, stronger effect = lower value 0.891 | locus YBL061C, strain skt5, stronger effect = lower value 0.888 | locus YBR009C, strain hhf1, stronger effect = lower value 0.552 | locus YBR023C, strain chs3, stronger effect = lower value 0.894 | locus YBR231C, strain swc5, stronger effect = lower value 0.692 | locus YCL011C, strain gbp2, stronger effect = lower value 0.845 | locus YCL016C, strain dcc1, stronger effect = lower value 0.753 | locus YCL061C, strain MRC1, stronger effect = lower value 0.897 | locus YDR069C, strain doa4, stronger effect = lower value 0.848 | locus YDR137W, strain rgp1, stronger effect = lower value 0.846 | locus YDR159W, strain sac3, stronger effect = lower value 0.501 | locus YDR297W, strain sur2, stronger effect = lower value 0.906 | locus YDR334W, strain swr1, stronger effect = lower value 0.78 | locus YER015W, strain faa2, stronger effect = lower value 0.801 | locus YER016W, strain bim1, stronger effect = lower value 0.862 | locus YER155C, strain BEM2 (second series), stronger effect = lower value 0.595 | locus YFR010W, strain ubp6, stronger effect = lower value 0.867 | locus YGL227W, strain vid30, stronger effect = lower value 0.889 | locus YGL240W, strain doc1, stronger effect = lower value 0.488 | locus YGL253W, strain hxk2, stronger effect = lower value 0.576 | locus YHR013C, strain ard1, stronger effect = lower value 0.635 | locus YHR027C, strain rpn1, stronger effect = lower value 0.854 | locus YHR142W, strain chs7, stronger effect = lower value 0.84 | locus YJL092W, strain hpr5, stronger effect = lower value 0.855 | locus YJL095W, strain BCK1 (second series), stronger effect = lower value 0.913 | locus YJL115W, strain asf1, stronger effect = lower value 0.682 | locus YJL129C, strain trk1, stronger effect = lower value 0.337 | locus YJL164C, strain tpk1, stronger effect = lower value 0.737 | locus YJL166W, strain qcr8, stronger effect = lower value 0.59 | locus YKL160W, strain elf1, stronger effect = lower value 0.75 | locus YLL001W, strain dnm1, stronger effect = lower value 0.875 | locus YLL026W, stronger effect = lower value 0.851 | locus YLL041C, strain sdh2, stronger effect = lower value 0.918 | locus YLR027C, strain aat2, stronger effect = lower value 0.821 | locus YLR221C, strain rsa3, stronger effect = lower value 0.759 | locus YLR258W, strain gsy2, stronger effect = lower value 0.834 | locus YLR262C, strain YPT6 (second series), stronger effect = lower value 0.826 | locus YLR320W, strain mms22, stronger effect = lower value 0.312 | locus YLR342W, strain FKS1, stronger effect = lower value 0.873 | locus YLR357W, strain rsc2, stronger effect = lower value 0.785 | locus YML120C, strain ndi1, stronger effect = lower value 0.794 | locus YMR058W, strain fet3, stronger effect = lower value 0.806 | locus YMR125W, strain sto1, stronger effect = lower value 0.825 | locus YMR205C, strain PFK2, stronger effect = lower value 0.634 | locus YNL071W, strain lat1, stronger effect = lower value 0.689 | locus YNL209W, strain ssb2, stronger effect = lower value 0.899 | locus YNL248C, strain rpa49, stronger effect = lower value 0.177 | locus YOR001W, strain rrp6, stronger effect = lower value 0.875 | locus YOR070C, strain gyp1, stronger effect = lower value 0.863 | locus YOR080W, strain dia2, stronger effect = lower value 0.89 | locus YOR083W, strain WHI5, stronger effect = lower value 0.804 | locus YOR106W, strain vam3, stronger effect = lower value 0.682 | locus YOR265W, strain rbl2, stronger effect = lower value 0.879 | locus YOR270C, strain vph1, stronger effect = lower value 0.766 | locus YOR290C, strain snf2, stronger effect = lower value 0.78 | locus YPL051W, strain arl3, stronger effect = lower value 0.8 | locus YPL078C, strain atp4, stronger effect = lower value 0.785 | locus YPL106C, strain sse1, stronger effect = lower value 1.2 [resistant] | locus YPL240C, strain hsp82, stronger effect = lower value 0.926
